Measurements reported in PubChem BioAssay (NCI).
About 79,000 compounds went through this panel and 15% of them were active in at least one assay; those are over-represented in the sample as a whole. Calls of active or inactive are those of the source. Rule as the data show it: active = growth inhibition above about 70%; inactive = the rest.

What was measured:
[1] = NCI Yeast Anticancer Drug Screen. Data for the rad52 strain (AID 147);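 also: 0% = growth of vehicle-treated control cultures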; settings: S. cerevisiae rad52 mutant growth inhibition, active compounds read high
Method in brief: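 Here a repair-compromised yeast strain receives each compound; its growth is then quantified and normalised to vehicle-only controls.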

[2] = NCI Yeast Anticancer Drug Screen. Data for the wt1 strain (AID 149);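 also: 0% = growth of vehicle-treated wt1 cultures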; settings: S. cerevisiae wt1 strain (SPY 50644) growth inhibition, active compounds read high
Method in brief: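 Readout: yeast growth inhibition, normalised to vehicle controls, in the wt1 strain exposed to test compounds.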

[3] = NCI Yeast Anticancer Drug Screen. Data for the rad50EPP+ strain (AID 151);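 also: 0% = growth of vehicle-treated control cultures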; settings: S. cerevisiae rad50 mutant strain, active compounds read high
Method in brief: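 Read-out is yeast growth inhibition relative to vehicle; cells used were the rad50EPP+ strain.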

[4] = NCI Yeast Anticancer Drug Screen. Data for the mgt1 strain (AID 153); settings: S. cerevisiae mgt1 mutant growth inhibition, active compounds read high
Method in brief: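 Measured: inhibition of mgt1 yeast growth by compound, normalized to vehicle-treated cultures.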

[5] = NCI Yeast Anticancer Drug Screen. Data for the rad50 strain (AID 155);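 also: 0% = growth of vehicle-only cultures of the same strain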; settings: S. cerevisiae rad50 strain growth inhibition, active compounds read high
Method in brief: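 Compounds were tested on a yeast strain with an engineered DNA damage repair alteration; the reported value is growth inhibition normalised to vehicle treatment.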

[6] = NCI Yeast Anticancer Drug Screen. Data for the mec2-1 strain (AID 157); settings: S. cerevisiae mec2-1 strain, active compounds read high
Method in brief: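 Using mec2-1 yeast: add compound, measure growth, express inhibition versus vehicle-treated cultures.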

[7] = NCI Yeast Anticancer Drug Screen. Data for the rad14 strain (AID 159);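 also: 0% = growth of vehicle-treated control cultures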; settings: S. cerevisiae rad14 strain growth inhibition, active compounds read high
Method in brief: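 Compound-treated yeast with a defined DNA-repair lesion; growth inhibition normalised to vehicle-treated cultures.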

[8] = NCI Yeast Anticancer Drug Screen. Data for the sgs1 mgt1 strain (AID 161);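 also: 0% = growth of cultures given vehicle only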; settings: S. cerevisiae sgs1 mgt1 strain, active compounds read high
Method in brief: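 This yeast growth screen uses a strain with defined DNA-repair lesions; compound-treated growth is compared with vehicle-treated growth.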

[9] = NCI Yeast Anticancer Drug Screen. Data for the cln2 rad14 strain (AID 165);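 also: 0% = growth equal to vehicle treated cultures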; settings: S. cerevisiae cln2 rad14 strain, active compounds read high
Method in brief: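 Yeast strain cln2 rad14, bearing defects in cell cycle control and DNA repair, serves as the test system; values reflect growth inhibition compared with vehicle.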

[10] = NCI Yeast Anticancer Drug Screen. Data for the bub3 strain (AID 167); settings: S. cerevisiae bub3 mutant strain, active compounds read high
Method in brief: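 Growth of a checkpoint-deficient yeast mutant is measured after compound exposure. Values represent inhibition relative to vehicle.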

[11] = NCI Yeast Anticancer Drug Screen. Data for the mlh1 strain (AID 171);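 also: 0% = growth of vehicle-treated control cultures of the same strain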; settings: S. cerevisiae mlh1 strain growth inhibition, active compounds read high
Method in brief: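 A yeast strain with a defined genetic lesion serves as the test organism. Cultures receive compound or vehicle, and growth is measured.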

[12] = NCI Yeast Anticancer Drug Screen. Data for the sgs1 strain (AID 173);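 also: 0% = growth of vehicle-only control cultures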; settings: S. cerevisiae sgs1 mutant, active compounds read high
Method in brief: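 A genetically defined yeast mutant is incubated with the test compound, and its growth is compared to that of the same strain given vehicle.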

[13] = NCI Yeast Anticancer Drug Screen. Data for the mlh1 rad18 strain (AID 175); settings: S. cerevisiae mlh1 rad18 strain growth inhibition, active compounds read high
Method in brief: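 Steps: expose repair-defective yeast to compound; measure growth; express inhibition against vehicle-treated controls.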

[14] = NCI Yeast Anticancer Drug Screen. Data for the rad18 strain (AID 177); settings: S. cerevisiae rad18 mutant growth inhibition, active compounds read high
Method in brief: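 Measured value is growth inhibition of a yeast strain bearing a DNA repair alteration, referenced to vehicle-treated cells.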

[15] = NCI Yeast Anticancer Drug Screen. Data for the wt2 strain (AID 169);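 also: 0% = growth of vehicle-treated yeast cultures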; settings: S. cerevisiae wt2 strain growth inhibition, active compounds read high
Method in brief: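 Treated yeast vs. vehicle-treated yeast: growth inhibition determined.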

[16] = at 5.0 µM (retest, dose inferred, filed as 0.5)
[17] = at 50.0 µM (retest, dose inferred, filed as 5.0)

Measured: growth inhibition

NC(=S)NC(=S)Nc1ccccc1
inactive: [1]; at 1.2 µM -7% | [1]; at 3.7 µM -4% | [1]; at 11.0 µM -3% | [1]; at 33.0 µM 1% | [1]; at 100.0 µM 23% | [2]; at 1.2 µM -6% | [2]; at 3.7 µM -5% | [2]; at 11.0 µM -6% | [2]; at 33.0 µM 0% | [2]; at 100.0 µM 16% | [3]; at 1.2 µM -6% | [3]; at 3.7 µM -10% | [3]; at 11.0 µM -12% | [3]; at 33.0 µM -12% | [3]; at 100.0 µM -10% | [4]; at 1.2 µM -6% | [4]; at 3.7 µM -3% | [4]; at 11.0 µM 2% | [4]; at 33.0 µM 16% | [5]; at 1.2 µM 0% | [5]; at 3.7 µM -47% | [5]; [16] -1% | [5]; at 11.0 µM 18% | [5]; at 33.0 µM 5% | [5]; [17] 2% | [5]; at 50.0 µM 23.5% | [6]; at 1.2 µM -4% | [6]; at 3.7 µM -2% | [6]; [16] -2% | [6]; at 11.0 µM 2% | [6]; at 33.0 µM 8% | [6]; [17] 10% | [6]; at 50.0 µM 38.5% | [6]; at 100.0 µM 62% | [7]; at 1.2 µM -6% | [7]; at 3.7 µM -3% | [7]; at 11.0 µM 0% | [7]; at 33.0 µM 8% | [8]; [16] -3% | [8]; [17] 49% | [9]; [16] -25% | [9]; [17] 8% | [9]; at 50.0 µM 68.7% | [10]; at 1.2 µM -11% | [10]; at 3.7 µM -13% | [10]; [16] -13% | [10]; at 11.0 µM -14% | [10]; at 33.0 µM -8% | [10]; [17] 18% | [10]; at 50.0 µM 34.6% | [10]; at 100.0 µM 34% | [11]; at 1.2 µM -3% | [11]; at 3.7 µM 0% | [11]; at 11.0 µM 4% | [11]; at 33.0 µM 17% | [12]; at 1.2 µM 2% | [12]; at 3.7 µM 9% | [12]; at 11.0 µM 24% | [12]; at 33.0 µM 44% | [13]; [16] -1% | [13]; [17] 31% | [14]; at 1.2 µM -3% | [14]; at 3.7 µM -1% | [14]; at 11.0 µM 3% | [14]; at 33.0 µM 21%
active: [4]; at 100.0 µM 80% | [5]; at 100.0 µM 79% | [7]; at 100.0 µM 93% | [8]; at 50.0 µM 82.5% | [11]; at 100.0 µM 85% | [12]; at 100.0 µM 95% | [13]; at 50.0 µM 77% | [14]; at 100.0 µM 95%

CCCCCCCCCCCCCCCCCC(=O)NCCCN(C)C
inactive: [1]; at 1.2 µM -47% | [1]; at 3.7 µM -39% | [1]; at 11.0 µM -44% | [2]; at 1.2 µM -51% | [2]; at 3.7 µM -58% | [2]; at 11.0 µM -56% | [3]; at 1.2 µM -37% | [3]; at 3.7 µM -43% | [3]; at 11.0 µM 33% | [4]; at 1.2 µM -13% | [4]; at 3.7 µM -11% | [4]; at 11.0 µM -19% | [5]; at 1.2 µM -27% | [5]; at 3.7 µM -11% | [5]; [16] 33% | [5]; at 11.0 µM -17% | [6]; at 1.2 µM -31% | [6]; at 3.7 µM -31% | [6]; [16] 50% | [6]; at 11.0 µM -45% | [7]; at 1.2 µM -31% | [7]; at 3.7 µM -29% | [7]; at 11.0 µM -40% | [8]; [16] -32% | [9]; [16] 17% | [10]; at 1.2 µM 4% | [10]; at 3.7 µM 6% | [10]; [16] 42% | [10]; at 11.0 µM 1% | [15]; at 1.2 µM -29% | [15]; at 3.7 µM -27% | [15]; at 11.0 µM -37% | [11]; at 1.2 µM -21% | [11]; at 3.7 µM -35% | [11]; at 11.0 µM -44% | [12]; at 1.2 µM -5% | [12]; at 3.7 µM -13% | [12]; at 11.0 µM -13% | [13]; [16] 36% | [14]; at 1.2 µM -32% | [14]; at 3.7 µM -32% | [14]; at 11.0 µM -12%
active: [1]; at 33.0 µM 97% | [1]; at 100.0 µM 97% | [2]; at 33.0 µM 98% | [2]; at 100.0 µM 97% | [3]; at 33.0 µM 96% | [3]; at 100.0 µM 96% | [4]; at 33.0 µM 98% | [4]; at 100.0 µM 98% | [5]; at 33.0 µM 94% | [5]; [17] 98% | [5]; at 50.0 µM 92.2% | [5]; at 100.0 µM 96% | [6]; at 33.0 µM 98% | [6]; [17] 98% | [6]; at 50.0 µM 93.8% | [6]; at 100.0 µM 98% | [7]; at 33.0 µM 97% | [7]; at 100.0 µM 97% | [8]; [17] 97% | [8]; at 50.0 µM 93.2% | [9]; [17] 97% | [9]; at 50.0 µM 92% | [10]; at 33.0 µM 98% | [10]; [17] 95% | [10]; at 50.0 µM 92.2% | [10]; at 100.0 µM 98% | [15]; at 33.0 µM 97% | [15]; at 100.0 µM 98% | [11]; at 33.0 µM 97% | [11]; at 100.0 µM 97% | [12]; at 33.0 µM 96% | [12]; at 100.0 µM 97% | [13]; [17] 99% | [13]; at 50.0 µM 92.5% | [14]; at 33.0 µM 97% | [14]; at 100.0 µM 97%
